56 molecules from PubChem BioAssay AID1851 (National Center for Advancing Translational Sciences (NCATS), 2009) can be followed below.

SMILES strings stand for the structures. Screen size: about 16,000 compounds; about 5,100 (32%) were called active. Roughly 25% stayed inconclusive and do not appear here. The list shows a part of the results. Values without a mark were called inactive. Calls come from the whole dose curve; as a rule, active = well fitted curve in the direction sought with a large enough effect; inconclusive = small, poorly fitted or top-dose-only effect, or effect the other way; inactive = no such curve, though single readings can be large or run the other way.
% is set by controls: 0 for no effect and ±100 for the full control effect.

For this assay, the target named is Cytochrome P450 3A4 (Homo sapiens) (UniProt P08684). The assay can be described thus: Cytochrome panel assay with activity outcomes. The following applies: recombinant CYP, pro-luciferin dealkylation, luminescence, p450-cyp3a4; series mostly up to 57.1 µM; activity, negative = inhibition: at the top concentration.
Cytochrome P450 3A4 (Homo sapiens), sequence (P08684 whole entry, looked up): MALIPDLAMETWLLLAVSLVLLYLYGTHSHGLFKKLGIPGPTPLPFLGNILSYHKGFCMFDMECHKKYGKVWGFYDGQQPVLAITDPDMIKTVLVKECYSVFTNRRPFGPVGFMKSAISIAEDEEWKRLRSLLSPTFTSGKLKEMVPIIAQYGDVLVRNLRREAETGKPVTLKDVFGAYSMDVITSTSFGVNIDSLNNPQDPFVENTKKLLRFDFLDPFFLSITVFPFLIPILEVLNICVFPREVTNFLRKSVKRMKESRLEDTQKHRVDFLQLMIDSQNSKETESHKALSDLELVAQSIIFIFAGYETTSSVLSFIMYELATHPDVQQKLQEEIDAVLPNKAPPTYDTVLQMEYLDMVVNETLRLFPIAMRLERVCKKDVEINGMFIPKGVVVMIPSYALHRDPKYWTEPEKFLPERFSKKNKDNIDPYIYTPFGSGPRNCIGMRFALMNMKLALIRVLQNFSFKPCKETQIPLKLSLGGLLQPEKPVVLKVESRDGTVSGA
In the case of `COc1cccc(C2=CC(c3ccccc3)n3nnnc3N2)c1` (stereo unspecified), the “activity, negative = inhibition” value was -0.453%.
By AC50 is commonly meant the concentration giving half of the maximal activity seen. For `Cc1noc(C)c1-c1nccc(NCc2ccccc2)n1`, the AC50 was 5.01 µM (active).
As to `NC(N)=N/N=C\c1ccc(O)c(C(=O)O)c1`, the activity, negative = inhibition is -5.15% [at 11.4 µM].
For the molecule `COC(=O)[C@@]1(Cc2ccc(OC)cc2)[C@H]2c3cc(C(=O)N4CCCC4)n(CCn4cc([N+](=O)[O-])nc4C)c3C[C@H]2CN1C(=O)c1ccccc1`, the half-maximal activity concentration (AC50) was 3.98 µM (active).
Regarding `CCCc1nnc(NC(=O)Cn2cnc3ccccc3c2=O)s1`, the “activity, negative = inhibition” value is -10.1%.
Turning to `CN(CCO)c1nc(N)c2c(N)nc3c(c2c1C#N)CC(=O)N3C1CCCC1`, the AC50 was 10 µM (active).
`CCc1ccc(N(C(=O)c2snc(C(N)=O)c2N)C(C(=O)NCCC(C)C)c2c[nH]c3ccccc23)cc1` (stereo unspecified): the AC50 is 3.98 µM (active).
For `C/C(C[n+]1ccccc1)=N\N=C(N)N`, the activity, negative = inhibition is 2.37% [at 11.4 µM].
The same measure, in the same setting: the figure for `C=CCSc1nnc(NC(=O)COc2ccc3ccccc3c2)s1` is -10.4%; for `Oc1ccccc1C(Sc1nc2ccccc2s1)Sc1nc2ccccc2s1` it is -6.59% [at 11.4 µM].
As to `CCOC(=O)C1CN(S(=O)(=O)c2cccc(C(F)(F)F)c2)c2cc(CC(=O)OC)ccc2O1` (stereo unspecified), the AC50 is 5.01 µM (active).
For `CC(C)(C)n1ncc2c(=O)n(CC(=O)NCc3ccccc3Cl)cnc21`, the activity, negative = inhibition was -27.1% [at 11.4 µM].
For the molecule `O=C(Cn1cc(C(F)(F)F)ccc1=O)N1CCN(S(=O)(=O)c2ccccc2)CC1`, the activity, negative = inhibition is -26.5% [at 11.4 µM].
As for `O=C(c1cc(C(F)(F)F)cc(C(F)(F)F)c1)N1CCC2(CC1)CCN(c1ccccn1)CC2`, the “activity, negative = inhibition” value was 4.89%.
For `CCOc1ccc(NC2=NCC(=O)N2Cc2cccs2)cc1`, the AC50 is 17.8 µM (active).
For the molecule `CC(C)(C)c1cc(Br)c(O)c(CN(Cc2cc(C(C)(C)C)cc(Br)c2O)C2CCCCC2)c1`, the activity, negative = inhibition was -3.9% [at 11.4 µM].
As for `COc1ccc(-n2c(=O)cnc3cnc(OC)nc32)cc1`, the “activity, negative = inhibition” value was -17.2%.
The same measure, in the same setting: the figure for `c1csc(CNc2ncncc2-c2ccc3c(c2)OCO3)c1` is -58.2%; for `NC(N)=NC(N)=Nc1ccc(S(N)(=O)=O)cc1` it is -13.3% [at 11.4 µM].
In the case of `CC(=O)NCCC(=O)Nc1sc2c(c1-c1nc3ccccc3[nH]1)CCCC2`, the half-maximal activity concentration (AC50) was 12.6 µM (active).
For the molecule `CCCCN(C(=O)NC(=O)Nc1ccccc1OCC)S(C)(=O)=O`, the “activity, negative = inhibition” value was -18.4%.
Same read-out and setting: to `O=C(Nc1cccc2nsnc12)c1ccc(-c2cccc(Cl)c2)o1` belongs 1.55% [at 2.29 µM].
For `Nc1ccn([C@H]2O[C@H](CO)[C@@H]3[O][Sn]([c]4ccccc4)([c]4ccccc4)[O][C@H]32)c(=O)n1`, the activity, negative = inhibition was 25.9% [at 11.4 µM].
For `Oc1c(Br)cc(Br)cc1CN(Cc1cc(Br)cc(Br)c1O)C1CCCCC1`, the activity, negative = inhibition is -22.2% [at 11.4 µM].
Same read-out and setting: the figure for `CC(C)[C@@H](OCc1ccccc1)[C@H](C)/C=N\OC[C@@H](O)[C@@H]1O[C@@H]2OC(C)(C)O[C@@H]2[C@H]1O` is -28.7% [at 11.4 µM].
With `Nc1ccc(N(S(=O)(=O)c2ccccc2)S(=O)(=O)c2ccccc2)c(Cl)c1`, the AC50 was 0.0316 µM (active).
`Cc1cc(C)c(S(=O)(=O)NCC2CCC(C(=O)NCc3ccc4c(c3)OCO4)CC2)c(C)c1` (stereo unspecified): the AC50 was 0.891 µM (active).
Regarding `Cc1c(C(=O)NN2CCN(C)CC2)cccc1[N+](=O)[O-]`, the “activity, negative = inhibition” value was -3.79%.
Take `O=C(NNc1cccc(Cl)n1)Nc1ccccc1Cl`: the AC50 is 12.6 µM (active).
Consider `Cc1cc(C(C)(C)C)c(O)c(C)c1CC1=NCCN1`, for which the activity, negative = inhibition was -21.5% [at 25.6 µM].
For the molecule `CC1(C)N=C(N)N=C(N)N1c1cccc(OCc2cccc([N+](=O)[O-])c2)c1`, the activity, negative = inhibition is -3.23% [at 11.4 µM].
On to `CCc1ccc(N2CC(C(=O)NC3=NCCS3)CC2=O)cc1` (stereo unspecified), for which the “activity, negative = inhibition” value was 3.42% [at 2.29 µM].
Take `CS(=O)(=O)Nc1cccc(-c2cc(NCc3cccs3)ncn2)c1`: the AC50 is 15.8 µM (active).
`CC(=O)/C=C/c1ccc2ccccc2n1`: the “activity, negative = inhibition” value was -12.5%.
`Cc1cc(Cl)ccc1OCC(=O)NCc1ccncc1`: the AC50 is 1.41 µM (active).
`COc1ccc2c(c1)c(CC(=O)O)c(C)n2C(=O)c1ccccc1`: the “activity, negative = inhibition” value is 5.91%.
Turning to `Clc1ccc(-n2nnnc2CN2CCOCC2)cc1`, the “activity, negative = inhibition” value was -2.71%.
For `COc1ccc(C(=O)NN)cc1COc1ccc(Br)cc1`, the AC50 was 1.26 µM (active).
On to `O=S(=O)(c1ccccc1)c1cnc(-c2cccnc2)nc1-c1ccc(Cl)cc1Cl`, for which the AC50 is 2.82 µM (active).
For the molecule `O=C(NCc1cccnc1)/C(=C/c1ccc(-c2cccc(Cl)c2)o1)S(=O)(=O)c1ccccc1`, the AC50 was 0.501 µM (active).
As for `Cc1cccc(C(=O)Nc2nnc(-c3ccc(C(C)(C)C)cc3)s2)c1`, the “activity, negative = inhibition” value was 16%.
Regarding `Nc1c(N=Nc2cccc(Cl)c2)c(=O)[nH]n1-c1ccccc1`, the activity, negative = inhibition is -21.9% [at 2.29 µM].
Turning to `Cc1ccc2c(c1)nnn2C1CCN(CC(=O)N2c3ccccc3CC2C)CC1` (stereo unspecified), the AC50 was 10 µM (active).
Regarding `O=C1CC(c2ccc3c(c2)OCO3)Sc2nc3ccccc3n21` (stereo unspecified), the concentration at half-maximal activity (AC50) was 2.51 µM (active).
As to `O=C(Nc1cccc(F)c1)N1CCCC2(CCNCC2)C1`, the AC50 was 15.8 µM (active).
For `CCOc1ccc(CN(C(=O)c2oc3ccccc3c2C)C2CCS(=O)(=O)C2)cc1` (stereo unspecified), the AC50 is 12.6 µM (active).
In the case of `CC(=O)N(CC(=O)O)c1ccccc1C(=O)O`, the AC50 entry is “inactive”.
As to `CCCOc1ccc(C(=O)NNC(=S)NC(=O)CC)cc1`, the activity, negative = inhibition is -8.65% [at 2.29 µM].
Take `CCOC(=O)c1cnc(N(C)C)nc1SC(=N)N`: the activity, negative = inhibition is -4.2% [at 11.4 µM].
The same measure, in the same setting: the figure for `CCOC(=O)c1ccc(-c2ccc(CO)o2)cc1` is 1.82% [at 2.29 µM].
In the case of `Cc1onc(-c2c(Cl)cccc2Cl)c1C(=O)N1CCc2ccccc2C1`, the AC50 was 3.98 µM (active).
Consider `NCCC(=O)O`, for which the “activity, negative = inhibition” value was -12.8%.
Consider `CC(O)(CS(=O)(=O)Cc1ccc(Cl)cc1)C(=O)Nc1cccc(C(F)(F)F)c1` (stereo unspecified), for which the AC50 is 2 µM (active).
As to `CN(C)/C(CN1CCN(C=O)CC1)=C1\N=C(c2ccccc2)OC1=O`, the “activity, negative = inhibition” value was -24.6%.
`C[C@](N)(COP(=O)(O)O)C(=O)O`: the “activity, negative = inhibition” value was -21.4%.
As to `CCO[P@]1(=O)OC[C@@H]2O[C@H](n3cnc4c(N)ncnc43)[C@H](O)[C@@H]2O1`, the “activity, negative = inhibition” value is 7.34% [at 11.4 µM].
